PubChem BioAssay AID1159580 (chemical genetic matrix, 2015)
Values joined by “and” are separate entries in the source; they are usually repeats but may differ in a detail not shown here. Equal entries are not always repeated. Out of some 5,500 compounds screened, about 2,000 (36%) were called active. Inconclusive results (about 18%) are left out. No stated cut-off is given here; in the data, active means normalized growth mostly below about 0.91 (no sharp cut-off); inconclusive means no clear call, values can overlap the other calls; inactive means mostly above about 0.92. The list shows a part of the results. Where a SMILES comes first, the peptide text is derived from it. The star is where a group is joined. For = O=C*

Test: chemical genetic growth profiling, strain panel (AID 1159580);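 further: tested at 20 µM; growth read once vehicle control cultures reached saturation at 30 °C; 1 = growth at the plate median or of vehicle wells; lower values mean less growth of the strain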
Conditions: growth OD

Measured: normalized growth

CSCCC(NC=O)C(=O)NC(Cc1ccccc1)C(=O)O (stereo not drawn) (For-Met-Phe-OH; configuration not given here)
inactive: S. cerevisiae deletion strains, locus YAL013W, strain DEP1, active compounds read low 1.02 | S. cerevisiae deletion strains, locus YBR021W, strain FUR4, active compounds read low 1.04 | S. cerevisiae deletion strains, locus YBR229C, strain ROT2, active compounds read low 1.01 | S. cerevisiae deletion strains, locus YCL029C, strain bik1, active compounds read low 1.03 | S. cerevisiae deletion strains, locus YDL035C, strain GPR1, active compounds read low 1.03 | S. cerevisiae deletion strains, locus YDL074C, strain BRE1, active compounds read low 1.02 | S. cerevisiae deletion strains, locus YDL101C, strain DUN1, active compounds read low 1.01 | S. cerevisiae deletion strains, locus YDL134C, strain PPH21, active compounds read low 1.03 | S. cerevisiae deletion strains, locus YDL185W, strain tfp1, active compounds read low 1.02 | S. cerevisiae deletion strains, locus YDL192W, strain arf1, active compounds read low 1.02 | S. cerevisiae deletion strains, locus YDR101C, strain arx1, active compounds read low 0.998 | S. cerevisiae deletion strains, locus YDR150W, strain NUM1, active compounds read low 1.01 | S. cerevisiae deletion strains, locus YDR162C, strain NBP2, active compounds read low 1.01 | S. cerevisiae deletion strains, locus YDR318W, strain mcm21, active compounds read low 1.02 | S. cerevisiae deletion strains, locus YDR388W, active compounds read low 1.02 | S. cerevisiae deletion strains, locus YDR502C, strain sam2, active compounds read low 1.01 | S. cerevisiae deletion strains, locus YEL061C, strain CIN8, active compounds read low 1.01 | S. cerevisiae deletion strains, locus YER110C, active compounds read low 1.02 | S. cerevisiae deletion strains, locus YER155C, strain BEM2, active compounds read low 1 | S. cerevisiae deletion strains, locus YER167W, strain BCK2, active compounds read low 1 | S. cerevisiae deletion strains, locus YGL078C, strain dbp3, active compounds read low 1.01 | S. cerevisiae deletion strains, locus YGL086W, strain mad1, active compounds read low 1 | S. cerevisiae deletion strains, locus YGL248W, strain PDE1, active compounds read low 1 | S. cerevisiae deletion strains, locus YGR135W, strain pre9, active compounds read low 1.02 | S. cerevisiae deletion strains, locus YGR229C, strain SMI1, active compounds read low 1.02 | S. cerevisiae deletion strains, locus YGR252W, strain gcn5, active compounds read low 1.03 | S. cerevisiae deletion strains, locus YHR030C, strain SLT2, active compounds read low 1.01 and 1.07 | S. cerevisiae deletion strains, locus YHR079C, strain IRE1 (second series), active compounds read low 1.02 | S. cerevisiae deletion strains, locus YHR079C, strain IRE1, active compounds read low 1.04 | S. cerevisiae deletion strains, locus YHR094C, strain hxt1, active compounds read low 1.02 | S. cerevisiae deletion strains, locus YHR129C, strain ARP1, active compounds read low 1 | S. cerevisiae deletion strains, locus YHR200W, strain rpn10, active compounds read low 1.03 | S. cerevisiae deletion strains, locus YIL066C, strain RNR3, active compounds read low 1.01 | S. cerevisiae deletion strains, locus YIL073C, strain SPO22, active compounds read low 1.08 | S. cerevisiae deletion strains, locus YIL125W, strain kgd1, active compounds read low 1.01 | S. cerevisiae deletion strains, locus YIR030C, strain dcg1, active compounds read low 1.01 | S. cerevisiae deletion strains, locus YJL095W, strain BCK1, active compounds read low 1 and 1.06 | S. cerevisiae deletion strains, locus YJL134W, strain LCB3, active compounds read low 1 | S. cerevisiae deletion strains, locus YJL168C, strain set2, active compounds read low 1.01 | S. cerevisiae deletion strains, locus YJL187C, strain SWE1 (second series), active compounds read low 1.01 | S. cerevisiae deletion strains, locus YJR043C, strain POL32, active compounds read low 1.01 | S. cerevisiae deletion strains, locus YJR066W, strain TOR1, active compounds read low 1.01 | S. cerevisiae deletion strains, locus YKL009W, strain mrt4, active compounds read low 1.02 | S. cerevisiae deletion strains, locus YKL068W, active compounds read low 1.01 | S. cerevisiae deletion strains, locus YKL085W, strain MDH1 (second series), active compounds read low 1.01 | S. cerevisiae deletion strains, locus YKL085W, strain MDH1, active compounds read low 1.01 | S. cerevisiae deletion strains, locus YKL190W, strain CNB1, active compounds read low 1.01 | S. cerevisiae deletion strains, locus YKR001C, strain vps1, active compounds read low 1.02 | S. cerevisiae deletion strains, locus YLR039C, strain RIC1, active compounds read low 1.06 | S. cerevisiae deletion strains, locus YLR058C, strain SHM2, active compounds read low 1.01 | S. cerevisiae deletion strains, locus YLR102C, strain apc9, active compounds read low 1.02 | S. cerevisiae deletion strains, locus YLR113W, strain HOG1, active compounds read low 0.978 | S. cerevisiae deletion strains, locus YLR262C, strain YPT6, active compounds read low 1.04 | S. cerevisiae deletion strains, locus YLR268W, strain sec22, active compounds read low 1.02 | S. cerevisiae deletion strains, locus YLR330W, strain CHS5, active compounds read low 1.01 | S. cerevisiae deletion strains, locus YLR342W, strain FKS1 (second series), active compounds read low 1.03 | S. cerevisiae deletion strains, locus YLR371W, strain rom2, active compounds read low 1.02 | S. cerevisiae deletion strains, locus YLR418C, strain cdc73, active compounds read low 1.06 | S. cerevisiae deletion strains, locus YML016C, strain PPZ1, active compounds read low 0.999 | S. cerevisiae deletion strains, locus YML032C, strain rad52, active compounds read low 1.02 | S. cerevisiae deletion strains, locus YML124C, strain tub3, active compounds read low 1.01 | S. cerevisiae deletion strains, locus YMR078C, strain ctf18, active compounds read low 1.01 | S. cerevisiae deletion strains, locus YMR223W, strain ubp8, active compounds read low 1.02 | S. cerevisiae deletion strains, locus YMR263W, strain SAP30, active compounds read low 1.01 | S. cerevisiae deletion strains, locus YMR307W, strain GAS1, active compounds read low 1.04 | S. cerevisiae deletion strains, locus YNL067W, strain RPL9B, active compounds read low 1.02 | S. cerevisiae deletion strains, locus YNL128W, strain TEP1, active compounds read low 1.04 | S. cerevisiae deletion strains, locus YNL183C, strain NPR1, active compounds read low 0.989 | S. cerevisiae deletion strains, locus YNL233W, strain BNI4, active compounds read low 1 | S. cerevisiae deletion strains, locus YNL250W, strain rad50, active compounds read low 1.01 | S. cerevisiae deletion strains, locus YNL271C, strain bni1, active compounds read low 1.02 | S. cerevisiae deletion strains, locus YNL298W, strain CLA4, active compounds read low 1.03 | S. cerevisiae deletion strains, locus YNL307C, strain MCK1, active compounds read low 1.03 | S. cerevisiae deletion strains, locus YNL322C, strain KRE1, active compounds read low 1.01 | S. cerevisiae deletion strains, locus YNR052C, strain pop2, active compounds read low 1.02 | S. cerevisiae deletion strains, locus YOL006C, strain TOP1, active compounds read low 0.99 | S. cerevisiae deletion strains, locus YOL012C, strain htz1 0.63 | S. cerevisiae deletion strains, locus YOL147C, strain pex11, active compounds read low 1.03 | S. cerevisiae deletion strains, locus YOR061W, strain CKA2, active compounds read low 1 | S. cerevisiae deletion strains, locus YOR069W, strain VPS5, active compounds read low 1.01 | S. cerevisiae deletion strains, locus YOR136W, strain idh2, active compounds read low 1.02 | S. cerevisiae deletion strains, locus YOR144C, strain elg1, active compounds read low 1.01 | S. cerevisiae deletion strains, locus YOR184W, strain ser1, active compounds read low 1.02 | S. cerevisiae deletion strains, locus YOR231W, strain MKK1, active compounds read low 1.02 | S. cerevisiae deletion strains, locus YOR316C, strain cot1, active compounds read low 1.03 | S. cerevisiae deletion strains, locus YPL055C, strain LGE1, active compounds read low 0.997 | S. cerevisiae deletion strains, locus YPL241C, strain CIN2, active compounds read low 1 | S. cerevisiae deletion strains, locus YPL256C, strain CLN2, active compounds read low 1.07 | S. cerevisiae deletion strains, locus YPR119W, strain clb2, active compounds read low 1.01 | S. cerevisiae deletion strains, locus YPR141C, strain kar3, active compounds read low 1.01 | S. cerevisiae deletion strains, locus YPR163C, strain tif3, active compounds read low 1.01 | S. cerevisiae deletion strains, locus YPR167C, strain met16, active compounds read low 1.03 | S. cerevisiae deletion strains, strain wtn01, active compounds read low 1.04 | S. cerevisiae strains, strain wild type, active compounds read low 1.01
